PubChem BioAssay AID488815 (Broad Institute, 2010)
Measured potencies and affinities stand elsewhere. Records with an inconclusive call do not appear. Active and inactive are the calls of the source. How the calls were made is not given here.

Target: CAAX prenyl protease 1 (Saccharomyces cerevisiae (strain ATCC 204508 / S288c)) (UniProt P47154)
Experiment: Ste24 protease inhibitors, dose response, biochemical, S. cerevisiae, plate reader, cherry-pick (AID 488815)
Conditions: yeast Ste24 protease activity; series mostly up to 10 µM

Chain of CAAX prenyl protease 1 (Saccharomyces cerevisiae (strain ATCC 204508 / S288c)) (P47154 whole entry, looked up): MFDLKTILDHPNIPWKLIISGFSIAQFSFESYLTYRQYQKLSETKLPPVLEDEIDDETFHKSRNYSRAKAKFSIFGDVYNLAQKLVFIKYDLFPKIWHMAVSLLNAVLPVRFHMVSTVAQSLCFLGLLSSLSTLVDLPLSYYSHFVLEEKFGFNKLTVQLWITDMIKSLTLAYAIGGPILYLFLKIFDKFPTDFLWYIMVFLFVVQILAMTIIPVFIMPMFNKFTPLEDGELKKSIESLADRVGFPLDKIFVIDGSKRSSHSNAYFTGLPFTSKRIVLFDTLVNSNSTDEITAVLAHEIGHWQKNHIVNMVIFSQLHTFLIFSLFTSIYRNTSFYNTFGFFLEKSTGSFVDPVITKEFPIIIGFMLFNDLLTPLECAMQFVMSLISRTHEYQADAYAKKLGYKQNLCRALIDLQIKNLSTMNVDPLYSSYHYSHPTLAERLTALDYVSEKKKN

| Structure (SMILES) | outcome |
| --- | --- |
| CCOC(=O)[C@@H]1[C@H]2COc3ccc(Br)cc3[C@@H]2N2C(=O)N(c3cccc(C)c3)C(=O)[C@]12C | inactive |
| c1ccc(CCCN2CCN(CCOC(c3ccccc3)c3ccccc3)CC2)cc1 | inactive |
| Cc1ccnc(-n2c(-c3ccco3)nc3ccccc3c2=O)c1 | inactive |
| C=CCn1c(O)c(C(CC)=Nc2ccc(N(CC)CC)cc2)c(=O)[nH]c1=O | inactive |
| CC(C)OCCCNC(=O)c1c(N)n(CC2CCCO2)c2nc3ccccc3nc12 (configuration not stated) | inactive |
| O=[N+]([O-])c1ccc(C[n+]2c(-c3ccccc3)cc(-c3ccccc3)cc2-c2ccccc2)cc1 | inactive |
| CN1CCN(c2ccc([N+](=O)[O-])c(Sc3nncn3C)c2)CC1 | inactive |
